Source: PubChem BioAssay AID1117319 (Southern Research Institute, 2015)
“And” between values parts separate entries of the source, which are not always exact repeats. Equal entries are not always repeated. Out of some 260,000 compounds screened, about 1,500 (0.58%) were called active. Roughly 5% stayed inconclusive and do not appear here.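 The calls were made as follows: active = inhibition above a set limit at one or more doses, reproduced on every date tested; inconclusive = results disagree between test dates, or hit never tested in dose response; inactive = the rest.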 A selection follows. Results with a measured potency or affinity are listed apart.

Each compound was assayed against Virion infectivity factor (Human immunodeficiency virus type 1 group M subtype B (isolate BH10)) + Virion infectivity factor (Human immunodeficiency virus type 1 group M subtype B (isolate BRU/LAI)) + Virion infectivity factor (Human immunodeficiency virus type 1 group M subtype B (isolate PCV12)) + Virion infectivity factor (Human immunodeficiency virus type 1 group M subtype B (isolate HXB2)) + DNA dC->dU-editing enzyme APOBEC-3G (Homo sapiens) (UniProt P69720+P69721+P69722+P69723+Q9HC16) (assay: inhibitors of Vif binding to APOBEC3G peptide, primary screen, biochemical, TR-FRET, GST-Vif 1-94, biotin-A3G peptide, dose response retest (AID 1117319;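 also: Vif residues 1-94 fused to GST binding biotinylated APOBEC3G peptide 110-148; 0% = full assay without inhibitor and 100% = GST in place of GST-Vif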)). Conditions: stronger effect = higher value.

inhibition, inactive:
C=CCn1c(C)cc(C(=O)CSc2nc3ccccc3c(=O)[nH]2)c1C 11.7%
COCCn1c(C)cc(C(=O)CSc2nc3ccccc3c(=O)[nH]2)c1C 25.5%
COc1ccccc1C1CCN(Cc2ccc(Cl)c(Cl)c2)CC1 -7.3%
CC(C)(C)C(=O)Cn1c[n+](N)cn1 2.71%
Cc1c(Br)c(=O)oc2c(Br)c(O)ccc12 -6.73%
Cc1c(Br)c(=O)oc2c(C)c(O)ccc12 -26.6%
Cc1cc(SCC(=O)N/N=C/c2ccc(O)c(O)c2)c(C)cc1Br 7.89%
Cc1cc(SCC(=O)N/N=C/c2ccc(O)cc2O)c(C)cc1Br 31.7%
COc1ccc(CN2C(=O)c3cccnc3C2=O)cc1S(=O)(=O)N1CCCCC1C (configuration not stated) 1.43%
CCOC(=O)C1=C(C)C(c2ccccc2OC)NC(=O)N1 (configuration not stated) 25.5%
N#CCc1ccc(Oc2ncccn2)cc1 2.04%
O=C(c1ccccc1)c1ccc(Oc2ncccn2)cc1 -0.66%
O=C(COC(=O)c1ccccc1Nc1ccc(SC(F)F)cc1)NC1CC1 -3.33%
CCCCOc1ccc(C(=O)NCC(=O)OCCCOC(=O)CNC(=O)c2ccc(OCCCC)cc2)cc1 -9.89%
CCCCCOc1ccc(C(=O)NCC(=O)NCC(=O)OCC)cc1 21.7%
O=C(O)c1cc2n(n1)C(C(F)(F)F)CC(c1ccco1)N2 (configuration not stated) 23.7%
NC(=O)c1cc2n(n1)C(C(F)(F)F)CC(c1ccco1)N2 (configuration not stated) 28%
COc1ccccc1N1CCN(C(=O)c2cc3n(n2)C(C(F)(F)F)CC(c2ccco2)N3)CC1 (configuration not stated) 3.76%
NC(=O)C1CCN(C(=O)c2cc3n(n2)C(C(F)(F)F)CC(c2ccco2)N3)CC1 (configuration not stated) 21.3%
O=C(c1cc(-n2cnnc2)ccc1Cl)N1CCN(c2nc(-c3ccccc3)cs2)CC1 -0.17%
O=C(NC12CC3CC(CC(C3)C1)C2)N(Cc1ccccc1)Cc1ccncc1 -2.12%
Cc1cc(C)n2nc(SCCCC(=O)c3ccccc3)nc2n1 -0.54%
COc1ccccc1NC(=S)NNC(=O)c1cc(C)n(C)n1 5.87%
COc1ccc2[nH]c(C)c(CCNC(=S)Nc3ccccc3C)c2c1 -0.27%
O=c1oc2cc(O)c(Cl)cc2c2ccccc12 -238%
O=c1oc2cc(O)ccc2c2ccccc12 -45.8%
O=c1oc2cc(O)ccc2c2oc3cc(O)ccc3c12 21.4%
O=c1oc2ccccc2c2oc3cc(O)c(O)cc3c12 24.2%
COc1cccc(NC(=O)CN(C)C(=O)c2cc(-c3cccc(Br)c3)nc3ccccc23)c1 4.76%
CCOC(=O)c1nc(NCc2cccc(OC)c2)c2ccccc2n1 -2.69%
O=C(COC(=O)c1cc(=O)[nH]c2ccccc12)NC1CCCC1 8.34%
CCOC(=O)c1cnc2c(C#N)cnn2c1N -5.32%
CCOC(=O)c1cnc2c(C(=O)OCC)cnn2c1N 4.51%
CCSc1nc(-c2ccccc2)c(-c2ccccc2)n1CC(O)CO (configuration not stated) -5.14%
Cc1ccc[n+](-c2[nH]c(=O)sc2/C=N/N=C(\[O-])CCn2c3ccccc3c3ccccc32)c1 -0.87%
CCc1ccc[n+](-c2[nH]c(=O)sc2/C=N/NC([S-])=Nc2ccccc2)c1 30%
O=C(Nc1ccc(F)cc1Cl)c1ccc2c(=O)n3c(nc2c1)CCC3 2.76%
O=C(CSc1ccc2c(c1)OCCO2)N1CCN(c2ccccc2O)CC1 14.3%
Nc1cc(Cl)ccc1Oc1ccccc1 -0.78%
Nc1cc(Cl)ccc1Oc1ccc(Cl)cc1 14.4%
CC(=O)Nc1ccc(S(=O)(=O)NCCC(=O)N2CCC(Cc3ccccc3)CC2)cc1 -8.11%
CCC(=O)N(CCC1(C(C)C)CCOC(C)(C)C1)Cc1ccco1 (configuration not stated) 1.68%
CC(C)(C)CN1CCNC(=O)C1CC(=O)NCCN1CCCc2ccccc21 (configuration not stated) 20.1%
O=C(CC1C(=O)NCCN1Cc1ccccc1)NCCN1CCCCC1=O (configuration not stated) 4.62%
Cc1ccccc1NC(=O)c1cnn(-c2ccccc2)c1C -7.17%
NC(=S)NCc1cccnc1 -0.39%
CCn1cc(S(=O)(=O)CC(=O)NC2CCCCC2)c2ccccc21 -2.6%
CCOC(=O)N1CCN(S(=O)(=O)c2ccc(C)c(C(=O)NC3CCCCC3)c2)CC1 5.81%
c1ccc2nc(-c3ccc4c(c3)OCO4)ccc2c1 5.74%
CCNc1ccccc(-c2ccc3ccccc3n2)c1=O 14.5%
COc1ccc(NC(=O)c2cc(S(=O)(=O)N3CCCCC3)ccc2N2CCCCC2)cn1 5.2% and 0.78%
O=C(N/N=C/C=C/c1ccccc1)c1ccncc1 -6.12%
Cn1c(=O)c2c(ncn2CC(=O)N/N=C/C=C/c2ccccc2)n(C)c1=O 7.57%
O=C(C=Cc1ccco1)c1ccco1 3.42%
Cn1c(=O)c2c(ncn2CC(=O)N/N=C/C=C/c2ccccc2[N+](=O)[O-])n(C)c1=O 10.3%
COc1ccccc1/C=C/C=N/NC(=O)c1ccncc1 -1.29%
O=C(c1ccco1)N(c1ccccn1)c1ccccn1 3.18%
O=C(/C=C/c1ccco1)Nc1cccnc1 1%
O=C(/C=C/c1ccco1)Nc1ccccn1 1.75%
OC(CNCCNc1ncccc1C(F)(F)F)Cn1ccc2ccccc21 (configuration not stated) 4.3%
O=C(CNS(=O)(=O)c1ccc(Br)cc1)N1CCN(c2ccc(F)cc2)CC1 -8.26%
O=C(O)CNC(=O)CCn1nnc2ccccc2c1=O -2.36%
CCOc1cccc2sc(NC(=O)c3ccc(Br)s3)nc12 -37.3%
Cc1ccc(NC(=O)CCC(=O)N/N=C/c2cccs2)cc1C -6.77%
Cc1cc(C)n2c(SCCC(C)C)nnc2n1 10.9%
CCOC(=O)Oc1ccc2c(=O)c(Oc3cccc(C)c3)coc2c1 0.27%
CC(=O)N1CCSc2ccc(S(=O)(=O)NCCc3ccc(C)cc3)cc21 2.49%
Cc1ccc(SCc2c(C(=O)N/N=C/c3ccc(C)o3)nnn2-c2nonc2N)cc1 -4.93%
N#Cc1ccc(OCc2cccc(S(=O)(=O)N3CCOCC3)c2)cc1 0.78%
c1ccc(-c2nnc(-c3ccco3)o2)cc1 -6.32%
CC(/C=C/c1ccco1)=N/NC(=O)c1ccc(C)nc1 1.76%
CC(/C=C/c1ccco1)=N\NC(=O)c1cccc(Cl)c1 -1.59%
CC(/C=N/NC(=O)c1cccnc1)=C\c1ccco1 28.6%
O=C(N/N=C/C=C/c1ccccc1)c1cccnc1 -6.59%
CCc1c(C#N)c(SCCC(=O)Nc2cccc(OC)c2)nc2c1C(=O)CC(C)(C)C2 -3.29%
CC(C)(Cc1ccccc1)NC(=O)C(=O)c1cn(CC(=O)N2CCOCC2)c2ccccc12 6.86%
O=C(/C=C/c1ccccc1F)c1cccc([N+](=O)[O-])c1 -5.2%
O=C(CN(C(=O)CNS(=O)(=O)c1ccc(F)cc1)c1ccc(F)cc1)NCc1ccco1 -4.81%
Cc1ccc(/C=N/N2CCN(Cc3ccccc3)CC2)cc1 -2.27%
CC(=O)Nc1ccc(NC(=O)CSc2nnc(CNc3ccc(F)cc3)n2CC2CCCO2)cc1 (configuration not stated) -7.5%
Cc1ccc(NCc2nnc(SCC(=O)Nc3ncc(C)s3)n2CC2CCCO2)c(C)c1 (configuration not stated) -1.98%
COC(=O)Cn1ncc2c3ccccc3n(C)c2c1=O 4.81%
CC(=O)N(c1ccc2oc(=O)sc2c1)S(=O)(=O)c1ccccc1 7.75% and 2.73%
COc1ccc(OC)c(S(=O)(=O)N(C(C)=O)c2ccc3oc(=O)sc3c2)c1 13.9%
CCC(C)NC(=O)C1CCC(CNS(=O)(=O)c2ccc3c(c2)CC(C)N3C(C)=O)CC1 (configuration not stated) 4.98%
CCCOC(=O)c1c(NC(=O)CCC(=O)O)sc2c1CCCCC2 8.05%
Cc1ccc(OCCNC(=O)c2ccccc2N)cc1 8.93%
CC(=O)C1=C(c2ccccc2)NC(=O)NC1c1ccccc1OCC(=O)Nc1ccccc1 (configuration not stated) -2.45%
S=C(NCCc1ccccc1)Nc1ncccn1 4.03%
O=C1CCC/C(=N\NC(=O)c2ccc(CSc3cccc4cccnc34)cc2)C1 5.86%
O=C(N/N=C/c1ccc[nH]1)c1ccc(COc2cccc3cccnc23)cc1 9.25%
CC(Nc1nc(-c2ccccc2O)nc2ccccc12)c1ccccc1 (configuration not stated) 4.08%
CCOc1ccc(-c2cc(N3C(=O)Nc4ccccc4N3O)on2)cc1 19.2%
COc1c(O)c(O)c2oc(-c3ccccc3)cc(=O)c2c1OC -3.24%
O=c1cc(-c2ccc(O)cc2)oc2ccc(O)cc12 28.2%
O=C(O)c1ccccc1C(=O)NC1CCCc2ccccc21 (configuration not stated) -5.37%
Cc1cc(C)c(NC(=O)CN(C)CC(=O)N(C)CC(=O)Nc2c(Cl)cccc2Cl)c(C)c1 -11.3%
